# Substitutions are numbered along the chain they refer to.
# B1: GTGCCTTA (ssRNA)
# RNA 1: GAGUUCUACAGUCCGACGAUCCCAACGUGCCUUACACCUGGAAUUCUCGGGUGCCAA
# RNA 2: UGGAGUGUGACAAUGGUGUUUG
# DNA 1: GATCGTCGGACTGTAGAACTC
# DNA 2: TTGGCACCCGAGAATTCCA
# modifications: constant regions annealed to DNA blockers; guide miR-122 5' phosphate
# B2: GCGCTCCG (ssRNA)
# RNA 1: B1 RNA 1 with U28C, C31U, U32C, U33C, A34G
# RNA 2: UGGAGUGUGACAAUGGUGUUUG
# DNA 1: GATCGTCGGACTGTAGAACTC
# DNA 2: TTGGCACCCGAGAATTCCA
# modifications: constant regions annealed to DNA blockers; guide miR-122 5' phosphate
# B3: ATGTCTTA (ssRNA)
# RNA 1: B1 RNA 1 with G27A, C30U
# RNA 2: UGGAGUGUGACAAUGGUGUUUG
# DNA 1: GATCGTCGGACTGTAGAACTC
# DNA 2: TTGGCACCCGAGAATTCCA
# modifications: constant regions annealed to DNA blockers; guide miR-122 5' phosphate
# B4: GCACCCCG (ssRNA)
# RNA 1: B1 RNA 1 with U28C, G29A, U32C, U33C, A34G
# RNA 2: UGGAGUGUGACAAUGGUGUUUG
# DNA 1: GATCGTCGGACTGTAGAACTC
# DNA 2: TTGGCACCCGAGAATTCCA
# modifications: constant regions annealed to DNA blockers; guide miR-122 5' phosphate
# B5: GTGCTTCG (ssRNA)
# RNA 1: B1 RNA 1 with C31U, U33C, A34G
# RNA 2: UGGAGUGUGACAAUGGUGUUUG
# DNA 1: GATCGTCGGACTGTAGAACTC
# DNA 2: TTGGCACCCGAGAATTCCA
# modifications: constant regions annealed to DNA blockers; guide miR-122 5' phosphate
# B6: ACACCCCG (ssRNA)
# RNA 1: B1 RNA 1 with G27A, U28C, G29A, U32C, U33C, A34G
# RNA 2: UGGAGUGUGACAAUGGUGUUUG
# DNA 1: GATCGTCGGACTGTAGAACTC
# DNA 2: TTGGCACCCGAGAATTCCA
# modifications: constant regions annealed to DNA blockers; guide miR-122 5' phosphate
# B7: ACACCTTA (ssRNA)
# RNA 1: B1 RNA 1 with G27A, U28C, G29A
# RNA 2: UGGAGUGUGACAAUGGUGUUUG
# DNA 1: GATCGTCGGACTGTAGAACTC
# DNA 2: TTGGCACCCGAGAATTCCA
# modifications: constant regions annealed to DNA blockers; guide miR-122 5' phosphate
# B8: ACATTTTA (ssRNA)
# RNA 1: B1 RNA 1 with G27A, U28C, G29A, C30U, C31U
# RNA 2: UGGAGUGUGACAAUGGUGUUUG
# DNA 1: GATCGTCGGACTGTAGAACTC
# DNA 2: TTGGCACCCGAGAATTCCA
# modifications: constant regions annealed to DNA blockers; guide miR-122 5' phosphate
# B9: ACGTTCCA (ssRNA)
# RNA 1: B1 RNA 1 with G27A, U28C, C30U, C31U, U32C, U33C
# RNA 2: UGGAGUGUGACAAUGGUGUUUG
# DNA 1: GATCGTCGGACTGTAGAACTC
# DNA 2: TTGGCACCCGAGAATTCCA
# modifications: constant regions annealed to DNA blockers; guide miR-122 5' phosphate
# B10: ATGTTTTA (ssRNA)
# RNA 1: B1 RNA 1 with G27A, C30U, C31U
# RNA 2: UGGAGUGUGACAAUGGUGUUUG
# DNA 1: GATCGTCGGACTGTAGAACTC
# DNA 2: TTGGCACCCGAGAATTCCA
# modifications: constant regions annealed to DNA blockers; guide miR-122 5' phosphate
# Legend:
# Experiment in all cases: RNA Bind-n-Seq (nitrocellulose filter binding and sequencing); miR-122 guide loaded in AGO2; 60 min incubation; 30 mM Tris pH 8.0, 100 mM potassium acetate, 2 mM magnesium acetate, 0.5 mM TCEP, 0.005% NP-40, 0.01 mg/ml yeast tRNA; 3 nM AGO2-miR-122, 100 nM RNA library; 60; high values mean tight binding
# Settings in all cases: protein: recombinant; tags: His6 (N-terminal, pFastBac HTA)
# [1] = target: AGO2 WT (phosphosite mutant background) (Homo sapiens, UniProt Q9UKV8 1-859, S387D;S824A;S828D;S831D;S834A)
# AGO2 WT (phosphosite mutant background), sequence (Q9UKV8 whole entry S387D/S824A/S828D/S831D/S834A): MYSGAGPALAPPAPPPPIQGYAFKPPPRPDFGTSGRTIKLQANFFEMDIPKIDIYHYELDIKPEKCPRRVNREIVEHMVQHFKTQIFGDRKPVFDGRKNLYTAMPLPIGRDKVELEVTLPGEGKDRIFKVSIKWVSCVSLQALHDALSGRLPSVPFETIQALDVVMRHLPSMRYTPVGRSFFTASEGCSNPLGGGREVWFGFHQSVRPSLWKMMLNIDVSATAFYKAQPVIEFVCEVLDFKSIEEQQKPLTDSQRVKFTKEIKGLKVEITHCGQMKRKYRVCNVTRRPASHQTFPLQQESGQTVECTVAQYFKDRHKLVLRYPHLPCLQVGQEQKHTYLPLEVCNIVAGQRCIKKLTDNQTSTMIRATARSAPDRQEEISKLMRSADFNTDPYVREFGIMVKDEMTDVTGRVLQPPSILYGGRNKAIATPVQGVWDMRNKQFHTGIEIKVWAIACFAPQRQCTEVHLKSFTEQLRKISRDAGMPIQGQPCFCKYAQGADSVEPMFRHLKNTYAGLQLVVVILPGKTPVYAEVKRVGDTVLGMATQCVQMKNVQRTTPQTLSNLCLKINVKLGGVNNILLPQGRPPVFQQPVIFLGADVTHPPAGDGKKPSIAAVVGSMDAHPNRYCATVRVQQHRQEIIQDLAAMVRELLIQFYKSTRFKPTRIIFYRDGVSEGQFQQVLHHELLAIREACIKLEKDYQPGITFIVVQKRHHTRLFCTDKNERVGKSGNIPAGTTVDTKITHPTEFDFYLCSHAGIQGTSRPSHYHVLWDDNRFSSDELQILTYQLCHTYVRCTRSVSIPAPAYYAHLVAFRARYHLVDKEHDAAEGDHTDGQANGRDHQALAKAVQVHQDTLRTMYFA
# Procedure, shortened: (§1)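 His-tagged AGO2 was expressed in Sf9 insect cells by baculovirus, loaded with a synthetic guide RNA, and purified by Ni-NTA and a biotinylated capture oligo. Bound RNA was extracted, reverse-transcribed, barcode-amplified and Illumina-sequenced. Fold enrichment is each sequence's read fraction divided by its input-library read fraction.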
# [2] = target: AGO2 L192P (Homo sapiens, UniProt Q9UKV8 1-859, L192P;S387D;S824A;S828D;S831D;S834A)
# AGO2 L192P, sequence (Q9UKV8 whole entry L192P/S387D/S824A/S828D/S831D/S834A): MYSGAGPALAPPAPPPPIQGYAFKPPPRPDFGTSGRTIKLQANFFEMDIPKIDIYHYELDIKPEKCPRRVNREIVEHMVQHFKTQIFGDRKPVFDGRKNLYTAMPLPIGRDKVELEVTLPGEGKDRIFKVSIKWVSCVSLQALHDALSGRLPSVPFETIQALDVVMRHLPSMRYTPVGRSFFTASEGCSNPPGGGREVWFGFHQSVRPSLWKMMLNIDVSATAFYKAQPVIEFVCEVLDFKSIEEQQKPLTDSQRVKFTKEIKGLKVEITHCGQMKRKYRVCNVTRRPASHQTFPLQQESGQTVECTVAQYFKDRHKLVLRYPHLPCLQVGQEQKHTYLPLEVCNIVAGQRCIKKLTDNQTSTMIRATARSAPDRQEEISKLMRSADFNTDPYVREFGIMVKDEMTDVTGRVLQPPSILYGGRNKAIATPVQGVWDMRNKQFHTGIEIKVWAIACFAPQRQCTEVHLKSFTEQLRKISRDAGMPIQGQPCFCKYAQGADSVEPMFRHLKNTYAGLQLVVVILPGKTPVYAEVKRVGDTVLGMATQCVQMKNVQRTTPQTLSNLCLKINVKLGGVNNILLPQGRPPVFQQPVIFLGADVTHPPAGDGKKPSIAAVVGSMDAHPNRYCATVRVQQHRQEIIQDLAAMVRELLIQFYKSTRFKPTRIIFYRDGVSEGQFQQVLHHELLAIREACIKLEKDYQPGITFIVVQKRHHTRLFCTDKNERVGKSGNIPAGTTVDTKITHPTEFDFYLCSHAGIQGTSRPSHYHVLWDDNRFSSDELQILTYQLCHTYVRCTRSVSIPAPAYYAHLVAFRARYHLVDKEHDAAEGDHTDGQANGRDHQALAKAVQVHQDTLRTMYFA
# Procedure, shortened: as §1
# [3] = target: AGO2 A367P (Homo sapiens, UniProt Q9UKV8 1-859, A367P;S387D;S824A;S828D;S831D;S834A)
# AGO2 A367P, sequence (Q9UKV8 whole entry A367P/S387D/S824A/S828D/S831D/S834A): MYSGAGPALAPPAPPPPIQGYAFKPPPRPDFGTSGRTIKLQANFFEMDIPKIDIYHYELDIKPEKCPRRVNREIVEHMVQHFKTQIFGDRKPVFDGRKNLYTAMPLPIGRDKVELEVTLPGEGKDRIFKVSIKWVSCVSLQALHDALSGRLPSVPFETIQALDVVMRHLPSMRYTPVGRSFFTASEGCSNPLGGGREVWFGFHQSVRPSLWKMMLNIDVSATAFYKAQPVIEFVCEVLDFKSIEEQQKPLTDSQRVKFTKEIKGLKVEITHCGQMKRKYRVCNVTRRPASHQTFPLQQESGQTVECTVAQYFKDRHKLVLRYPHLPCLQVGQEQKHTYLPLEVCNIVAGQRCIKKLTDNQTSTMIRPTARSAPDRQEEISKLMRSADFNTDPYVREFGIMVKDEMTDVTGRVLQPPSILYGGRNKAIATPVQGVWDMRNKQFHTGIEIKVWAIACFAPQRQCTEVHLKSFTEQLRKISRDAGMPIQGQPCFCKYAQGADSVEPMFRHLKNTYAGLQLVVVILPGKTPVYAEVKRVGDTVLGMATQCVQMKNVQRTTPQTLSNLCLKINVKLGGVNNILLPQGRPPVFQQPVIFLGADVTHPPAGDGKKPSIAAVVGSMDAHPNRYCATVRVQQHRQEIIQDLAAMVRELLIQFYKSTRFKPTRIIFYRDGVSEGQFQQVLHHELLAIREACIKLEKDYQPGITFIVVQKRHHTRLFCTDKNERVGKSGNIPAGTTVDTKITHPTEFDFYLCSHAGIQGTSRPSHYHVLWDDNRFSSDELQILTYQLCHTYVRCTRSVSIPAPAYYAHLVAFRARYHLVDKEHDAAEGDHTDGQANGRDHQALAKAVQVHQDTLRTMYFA
# Procedure, shortened: as §1
# [4] = target: AGO2 T357M (Homo sapiens, UniProt Q9UKV8 1-859, T357M;S387D;S824A;S828D;S831D;S834A)
# AGO2 T357M, sequence (Q9UKV8 whole entry T357M/S387D/S824A/S828D/S831D/S834A): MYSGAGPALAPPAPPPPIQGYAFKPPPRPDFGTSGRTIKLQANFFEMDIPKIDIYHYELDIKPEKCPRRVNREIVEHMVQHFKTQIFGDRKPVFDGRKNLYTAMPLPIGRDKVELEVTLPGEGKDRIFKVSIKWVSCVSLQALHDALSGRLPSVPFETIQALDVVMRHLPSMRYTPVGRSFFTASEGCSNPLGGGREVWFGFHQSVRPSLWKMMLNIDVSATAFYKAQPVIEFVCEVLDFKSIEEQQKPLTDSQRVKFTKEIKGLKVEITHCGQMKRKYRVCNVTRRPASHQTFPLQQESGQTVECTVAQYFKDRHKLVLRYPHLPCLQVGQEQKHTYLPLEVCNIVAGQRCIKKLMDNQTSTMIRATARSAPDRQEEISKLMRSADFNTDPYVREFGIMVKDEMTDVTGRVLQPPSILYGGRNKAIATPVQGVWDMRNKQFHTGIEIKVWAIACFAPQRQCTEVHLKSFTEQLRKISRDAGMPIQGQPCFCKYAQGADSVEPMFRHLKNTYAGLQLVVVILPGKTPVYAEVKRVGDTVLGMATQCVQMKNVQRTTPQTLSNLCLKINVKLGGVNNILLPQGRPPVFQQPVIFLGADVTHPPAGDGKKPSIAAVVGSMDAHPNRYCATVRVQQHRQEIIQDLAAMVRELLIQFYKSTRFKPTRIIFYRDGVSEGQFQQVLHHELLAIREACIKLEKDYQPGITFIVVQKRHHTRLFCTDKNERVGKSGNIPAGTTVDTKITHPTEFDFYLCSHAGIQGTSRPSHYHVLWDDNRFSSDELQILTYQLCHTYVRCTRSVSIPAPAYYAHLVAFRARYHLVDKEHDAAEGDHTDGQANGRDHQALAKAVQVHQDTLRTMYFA
# Procedure, shortened: as §1
# [5] = target: AGO2 F182del (Homo sapiens, UniProt Q9UKV8 1-859, S387D;S824A;S828D;S831D;S834A;del182-182)
# AGO2 F182del, sequence (Q9UKV8 other isoform, or with tags, fused parts or gaps S387D;S824A;S828D;S831D;S834A;del182-182): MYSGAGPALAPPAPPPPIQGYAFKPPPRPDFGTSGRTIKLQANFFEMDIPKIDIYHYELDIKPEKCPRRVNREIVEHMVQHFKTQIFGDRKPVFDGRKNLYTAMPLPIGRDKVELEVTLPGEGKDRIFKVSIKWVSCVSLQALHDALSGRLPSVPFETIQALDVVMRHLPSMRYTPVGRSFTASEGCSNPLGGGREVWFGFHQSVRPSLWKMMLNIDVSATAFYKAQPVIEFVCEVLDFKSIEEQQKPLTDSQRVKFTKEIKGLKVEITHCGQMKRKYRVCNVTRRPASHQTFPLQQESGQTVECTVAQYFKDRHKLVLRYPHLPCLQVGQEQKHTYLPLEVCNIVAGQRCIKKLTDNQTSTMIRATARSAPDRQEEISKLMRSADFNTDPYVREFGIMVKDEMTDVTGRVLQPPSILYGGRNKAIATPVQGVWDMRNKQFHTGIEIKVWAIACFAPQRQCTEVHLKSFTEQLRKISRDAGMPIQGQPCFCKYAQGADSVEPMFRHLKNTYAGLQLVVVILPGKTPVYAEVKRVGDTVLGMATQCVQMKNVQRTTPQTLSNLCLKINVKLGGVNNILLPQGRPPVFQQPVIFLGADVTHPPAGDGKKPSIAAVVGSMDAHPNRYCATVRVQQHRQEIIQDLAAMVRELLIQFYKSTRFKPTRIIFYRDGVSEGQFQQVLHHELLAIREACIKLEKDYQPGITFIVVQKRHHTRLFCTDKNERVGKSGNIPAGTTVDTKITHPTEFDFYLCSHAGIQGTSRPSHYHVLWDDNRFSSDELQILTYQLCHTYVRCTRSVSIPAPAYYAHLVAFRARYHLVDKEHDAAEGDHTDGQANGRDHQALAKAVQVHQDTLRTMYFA
# Procedure, shortened: as §1
binder,measurement,setting,value
B1,binding signal,[1],0.126 fold enrichment over input
same,binding signal,[2],0.555 fold enrichment over input
same,binding signal,[3],0.217 fold enrichment over input
same,binding signal,[4],0.801 fold enrichment over input
B2,binding signal,[1],1.39 fold enrichment over input
same,binding signal,[2],3.09 fold enrichment over input
same,binding signal,[3],4.35 fold enrichment over input
same,binding signal,[4],0.905 fold enrichment over input
same,binding signal,[5],7.66 fold enrichment over input
B3,binding signal,[1],0.142 fold enrichment over input
same,binding signal,[2],0.569 fold enrichment over input
same,binding signal,[3],0.399 fold enrichment over input
same,binding signal,[4],0.646 fold enrichment over input
same,binding signal,[5],0.57 fold enrichment over input
B4,binding signal,[1],0.129 fold enrichment over input
same,binding signal,[2],0.455 fold enrichment over input
same,binding signal,[3],0.21 fold enrichment over input
same,binding signal,[4],0.634 fold enrichment over input
same,binding signal,[5],0.203 fold enrichment over input
B5,binding signal,[1],0.127 fold enrichment over input
same,binding signal,[2],0.455 fold enrichment over input
same,binding signal,[3],0.192 fold enrichment over input
same,binding signal,[4],0.624 fold enrichment over input
B6,binding signal,[1],0.152 fold enrichment over input
same,binding signal,[2],0.517 fold enrichment over input
same,binding signal,[3],0.259 fold enrichment over input
same,binding signal,[4],0.517 fold enrichment over input
same,binding signal,[5],0.82 fold enrichment over input
B7,binding signal,[1],0.164 fold enrichment over input
same,binding signal,[2],0.755 fold enrichment over input
same,binding signal,[3],0.475 fold enrichment over input
same,binding signal,[4],0.721 fold enrichment over input
same,binding signal,[5],1.89 fold enrichment over input
B8,binding signal,[1],0.122 fold enrichment over input
same,binding signal,[2],0.534 fold enrichment over input
same,binding signal,[3],0.209 fold enrichment over input
same,binding signal,[4],0.598 fold enrichment over input
same,binding signal,[5],0.359 fold enrichment over input
B9,binding signal,[1],0.137 fold enrichment over input
same,binding signal,[2],0.603 fold enrichment over input
same,binding signal,[3],0.333 fold enrichment over input
same,binding signal,[4],0.66 fold enrichment over input
same,binding signal,[5],0.976 fold enrichment over input
B10,binding signal,[1],0.12 fold enrichment over input
same,binding signal,[2],0.492 fold enrichment over input
same,binding signal,[3],0.247 fold enrichment over input
same,binding signal,[4],0.607 fold enrichment over input
same,binding signal,[5],0.21 fold enrichment over input

# Source: article PMC12529666, “Dysregulation of AGO2-miRNA dynamics underlies the AGO2-associated Lessel–Kreienkamp syndrome”
